Screening data from PubChem BioAssay.
Compounds with a hit are over-represented: about 13% of the library has one in this group of screens.
Shiga inhibitor = Shiga toxin inhibition | Vero cells, Shiga toxin protein synthesis inhibition reporter | inhibition, % at 38.7 µM | 9.2% of 290,000 active; in the data active means inhibition mostly above about 28%, no sharp cut-off; inactive means mostly below about 43%
FMDV antiviral = antivirals against foot and mouth disease virus. FMDV antiviral cell-based qHTS. Potency, µM (titrated, usually from 57.9 µM), usual class: inhibitors. 1.2% of 410,000 active; calls by dose curve; tested in HEK293T cells; further: read-out not given here; nearly all actives have a fitted effect of over 45% in size
HCV inh = inhibitors of hepatitis C virus infection; Huh7.5.1 HCVcc-Cre infection, luciferase reporter, 44 h; Potency, µM (series often up to 41.8 µM), most hits filed as inhibitors; 3.4% of 340,000 active; active means well fitted inhibition curve with a large enough effect; inconclusive means small, poorly fitted or top-dose-only effect, or another doubt; inactive means no such curve, though single readings can be large or run the other way
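Whole-lifecycle infectious HCVcc-Cre system; cells 1,000/well, compound then virus (~0.5 moi) added 4 h after plating, 44 h culture. Luciferase read 15 sec following 15 min substrate incubation, room temp.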
Marburg entry inh = inhibitors of Marburg virus binding or cell entry; AID 540276; 1.8% of 300,000 active; Potency, µM (titrated, usually from 37.8 µM), usual class: inhibitors; Marburg virus pseudotyped entry inhibition, cell reporter; calls by dose curve; tested in HEK293 cells
Cycloheximide cs = counter-screen hit for Shiga toxin inhibitors, cycloheximide. max response, %. AID 2314. 12% of 300,000 active. cell reporter, cycloheximide protein synthesis inhibition counterscreen; in the data active means max response mostly above about 13%, no sharp cut-off; inactive means mostly below about 14%; further: read at 38.3 µM for the half of the compounds with a filed dose
LASV entry inh = blocks Lassa virus binding to or entry into cells. Lassa virus pseudotype entry inhibition, cell reporter. Potency, µM (highest dose often 37.9 µM), usual class: inhibitors. 1.2% of 300,000 active; calls by dose curve; tested in HEK293 cells; further: nearly all actives have a fitted effect of over 50% in size
Of the large screens only hits and unclear results are named; the others gave an inactive call.

O=C(Cn1c(=O)oc2cc(S(=O)(=O)N3CCCC3)ccc21)Nc1ccc(C(F)(F)F)cc1	none
Cc1ccc(C)c(NC(=S)Nc2ncccc2C)c1	Shiga inhibitor 134.2, HCV inh inconclusive, Cycloheximide cs 35.7, LASV entry inh inconclusive
Cc1noc(C)c1-c1ccc(C(=O)NCc2ccc(Cl)cc2)c2occc12	none (no result: Shiga inhibitor, HCV inh, Marburg entry inh, Cycloheximide cs, LASV entry inh)
COc1cc(-c2noc(-c3ccco3)n2)cc(OC)c1OC	Shiga inhibitor 80, HCV inh 13µM, Cycloheximide cs 18
CCCCCC(=O)N1CCN(S(=O)(=O)c2ccc3c(c2)OCCO3)CC1	Marburg entry inh inconclusive (no result: Shiga inhibitor, Cycloheximide cs)
O=C(Nc1ccc(S(=O)(=O)Nc2ncccn2)cc1)c1cccnc1	Shiga inhibitor 114, Marburg entry inh inconclusive, Cycloheximide cs 59
Cc1ccc(Nc2c(-c3ccc(N4CCOCC4)cc3)nc3ccc(C)cn23)cc1	none (no result: Shiga inhibitor, HCV inh, Cycloheximide cs)
CC(=O)Oc1ccc(C23CC4CC(CC(C4)C2)C3)cc1C(=O)O	Shiga inhibitor 37 (no result: FMDV antiviral, HCV inh, Marburg entry inh, LASV entry inh)
N#C/C(=C\c1ccc(OC(=O)c2ccccn2)cc1)C(N)=O	none
O=C(O)c1csc(-c2cccs2)n1	none
Cc1ccc(SCC(=O)NCCCc2ccccc2)cc1	none
O=C(c1ccc(Cl)cc1)c1cnc(Nc2ccccc2Cl)s1	Shiga inhibitor 120.2, HCV inh inconclusive, Marburg entry inh inconclusive, Cycloheximide cs 50.0
CCC(C)c1ccccc1NC(=O)c1cc2cccc([N+](=O)[O-])c2[nH]1 (stereo not drawn)	FMDV antiviral inconclusive, HCV inh inconclusive, Marburg entry inh inconclusive, Cycloheximide cs 39, LASV entry inh inconclusive
CCCCCCCCC[n+]1cccc2c3ccccc3ccc21	HCV inh 4.5µM, Marburg entry inh 2µM, LASV entry inh 2.8µM
O=C(Nc1ccc(F)cc1)Nc1nnc(-c2ccncc2)s1	FMDV antiviral inconclusive, HCV inh 25.1µM, LASV entry inh inconclusive
COCCN=C1N[C@@H](c2ccc(Br)cc2)C(C(=O)OC)=C(C)N1Cc1ccccc1	HCV inh 3.5µM (no result: Marburg entry inh, LASV entry inh)
Cc1ccc(NC(=O)CCc2ccc(C)o2)c(Br)c1	Shiga inhibitor 31, Cycloheximide cs 29
CCn1ccnc1CN(C)C(=O)c1cc(COc2c(F)cccc2F)on1	none (no result: Marburg entry inh, LASV entry inh)
COc1ccc(-c2ccc(=O)n(Cc3c(F)cccc3Cl)n2)cc1	Shiga inhibitor 48, HCV inh inconclusive, Cycloheximide cs 23 (no result: Marburg entry inh, LASV entry inh)
O=C(N/N=C/c1ccc(Cl)cc1Cl)c1cccc(F)c1	Shiga inhibitor 137, HCV inh inconclusive, Marburg entry inh inconclusive, Cycloheximide cs 33
COC(=O)c1ccc2c(c1)c(-c1ccccc1)c(-c1ccccc1)n2C	FMDV antiviral inconclusive, HCV inh 7.08µM (no result: Shiga inhibitor, Marburg entry inh, Cycloheximide cs, LASV entry inh)
COc1cc(/C=N/NC(N)=S)cc(Br)c1OCc1ccccc1F	FMDV antiviral inconclusive, HCV inh 8.9µM, Marburg entry inh inconclusive, LASV entry inh inconclusive
O=C(CCCc1ccccc1)Nc1nnc(C(F)(F)F)s1	FMDV antiviral inconclusive
O=C(CSc1nnc(NC(=O)C2CC2)s1)Nc1cccc(F)c1	Marburg entry inh inconclusive, Cycloheximide cs 21
Cc1onc(-c2ccc3c(c2)OCO3)c1-c1ccc2[nH]ccc2c1	Shiga inhibitor 22, FMDV antiviral inconclusive, HCV inh inconclusive (no result: Marburg entry inh, LASV entry inh)
O=C(Nc1ccccc1N1CCOCC1)c1cccc(F)c1	HCV inh inconclusive (no result: LASV entry inh)
Cc1ccc([N+](=O)[O-])c(Oc2ncnc3c2oc2ccccc23)c1	none (no result: Shiga inhibitor, HCV inh, Marburg entry inh, Cycloheximide cs)
Cc1cc(=O)n2c(C(=O)Nc3ccc(C(=O)OC(C)C)cc3)c(C(=O)Nc3ccccc3)sc2n1	Marburg entry inh inconclusive, LASV entry inh 23.1µM
CCN(C[C@H]1N[C@@](C)(C(=O)OC)[C@H]2C(=O)N(Cc3ccccc3)C(=O)[C@@H]12)C(=O)Nc1ccc(OC)cc1	none (no result: Shiga inhibitor, Marburg entry inh, Cycloheximide cs, LASV entry inh)
CC(C)(C)c1ccc(C(=O)NNC(=O)CCC(=O)Nc2ccccc2)cc1	Cycloheximide cs 19.3 (no result: Marburg entry inh, LASV entry inh)
CCOc1ccccc1C(=O)Nc1nnc(SCC(=O)N2CCOCC2)s1	none
Cn1c(=O)c2c(SCC(=O)NCc3ccc(F)cc3)nc(-c3ccccc3Cl)nc2n(C)c1=O	none (no result: Shiga inhibitor, HCV inh, Marburg entry inh, Cycloheximide cs)
O=S(=O)(NCc1ccccc1Br)c1cccs1	Marburg entry inh inconclusive, Cycloheximide cs 11.1
CCc1ccc(S(=O)(=O)/N=C2\C=C(Nc3ccc(O)cc3)C(=O)c3ccccc32)cc1	FMDV antiviral 35µM, HCV inh inconclusive, Marburg entry inh inconclusive, Cycloheximide cs 17, LASV entry inh 4.5µM
CC(C)(C)c1ccc(Cn2c(=O)cnc3ccccc32)cc1	Shiga inhibitor 90, FMDV antiviral 13µM, HCV inh inconclusive, Marburg entry inh inconclusive, Cycloheximide cs 38, LASV entry inh 10µM
Cc1ccc(-n2nc3c(=O)n(CC(=O)c4ccc(F)cc4)nc(C)c3c2C)cc1	FMDV antiviral 25µM, HCV inh inconclusive
O=C(Nc1ccc(N2CCOCC2)c(Cl)c1)c1c(F)c(F)c(F)c(F)c1F	FMDV antiviral inconclusive, HCV inh 8.9µM
NC(=O)c1ccccc1NC(=O)c1ccc2c(c1)OCO2	Shiga inhibitor 55, Cycloheximide cs 41 (no result: Marburg entry inh, LASV entry inh)
Cc1ccc(S(=O)(=O)N2CCC(=O)N([C@H](COCc3cccc(C(F)(F)F)c3)C(C)C)CC2)cc1	LASV entry inh inconclusive (no result: Shiga inhibitor, HCV inh, Marburg entry inh, Cycloheximide cs)
CC1CN(c2nc3ccccc3nc2C(C#N)C(=O)NCc2ccc3c(c2)OCO3)CC(C)O1 (stereo not drawn)	LASV entry inh inconclusive
Cc1cccc(Nc2nc(N)c([N+](=O)[O-])c(N3CC(C)OC(C)C3)n2)c1 (stereo not drawn)	FMDV antiviral 3.2µM, HCV inh 10µM (no result: Marburg entry inh, LASV entry inh)
CC(C)c1ccc(NC(=O)c2cc3c(s2)-c2ccccc2SC3)cc1	none (no result: Shiga inhibitor, HCV inh, Cycloheximide cs)
O=C(CN1C(=O)c2ccccc2C1=O)Nc1ccc(S(=O)(=O)NCC2CCCO2)cc1 (stereo not drawn)	none (no result: FMDV antiviral)
CC(C)CNc1cc(N2CCCC2)ccc1[N+](=O)[O-]	HCV inh 3.98µM (no result: FMDV antiviral)
NCCNC(=O)Cc1ccc(NC(=O)Cc2ccc(Nc3ncnc4c3ncn4[C@@H]3O[C@H](CO)[C@@H](O)[C@H]3O)cc2)cc1	none (no result: Shiga inhibitor, Marburg entry inh, Cycloheximide cs, LASV entry inh)
Cc1c(N2C(=O)/C(=C3\C(=O)N(CC(=O)O)c4ccccc43)SC2=S)c(=O)n(-c2ccccc2)n1C	FMDV antiviral 25µM (no result: Marburg entry inh, LASV entry inh)
Cc1c(/C=N/NC(=O)c2cccnc2)c2ccccc2n1Cc1ccccc1	FMDV antiviral 14µM, HCV inh 11µM, LASV entry inh inconclusive
Cc1ccc(NC(=O)N2CCC(NC(=O)c3ccccc3C)CC2)cc1	none
Cc1ccc(NC(=O)c2ccc3[nH]c(=O)c(=O)[nH]c3c2)nc1	none (no result: Marburg entry inh, LASV entry inh)
Cc1sc2ncnc(Sc3ccccc3C(=O)Nc3ccccc3Cl)c2c1C	none (no result: LASV entry inh)
COc1cc(NC(C)=O)ccc1NC(=O)c1cc2ccccc2o1	Cycloheximide cs 15.5 (no result: Marburg entry inh, LASV entry inh)
COc1ccc(NC(=O)c2cccc(OS(=O)(=O)N(C)C)c2)cc1	Shiga inhibitor 105.2, HCV inh inconclusive, Marburg entry inh inconclusive, Cycloheximide cs 44.0, LASV entry inh inconclusive
O=C(CSCCc1ccccn1)Nc1ccccn1	Cycloheximide cs 15.1
Cc1ccnc(NC(=O)CCCc2c[nH]c3ccccc23)c1	Shiga inhibitor 46.1, Cycloheximide cs 23.2
C/C(=C\c1ccc(N)cc1)c1nc2ccccc2[nH]1	Shiga inhibitor 61.0, Cycloheximide cs 49.3 (no result: Marburg entry inh, LASV entry inh)
